# Screening results (PubChem BioAssay)
# FLuc modulator: firefly luciferase modulation, counter-screen for miR-21 project; purified FLuc, Km substrates, luminescence inhibition; Potency, µM (doses to about 57.5 µM), for the others: at the top dose activity change, negative = inhibition, actives largely listed as inhibitors; actives 6.9% (n = 360,000); AID 588342;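 note: plate controls were vehicle for no effect and reference inhibitor for full effect; nearly all actives have a fitted effect of over 55% in size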
# Target sequence (P08659 whole entry, looked up): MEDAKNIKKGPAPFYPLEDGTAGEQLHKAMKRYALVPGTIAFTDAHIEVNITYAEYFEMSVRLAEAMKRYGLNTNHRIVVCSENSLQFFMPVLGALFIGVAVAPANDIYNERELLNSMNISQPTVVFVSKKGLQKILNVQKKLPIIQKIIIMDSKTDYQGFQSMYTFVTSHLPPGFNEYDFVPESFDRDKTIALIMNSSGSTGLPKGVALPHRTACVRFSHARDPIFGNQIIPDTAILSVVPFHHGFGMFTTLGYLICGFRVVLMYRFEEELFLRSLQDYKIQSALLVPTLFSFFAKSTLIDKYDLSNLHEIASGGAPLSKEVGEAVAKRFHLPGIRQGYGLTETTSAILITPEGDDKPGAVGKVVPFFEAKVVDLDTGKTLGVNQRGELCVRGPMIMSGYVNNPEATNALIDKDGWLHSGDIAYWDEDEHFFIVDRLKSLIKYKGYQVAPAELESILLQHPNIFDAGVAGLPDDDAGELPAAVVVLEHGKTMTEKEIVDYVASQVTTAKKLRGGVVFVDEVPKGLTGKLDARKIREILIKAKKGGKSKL
#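 Purified P. pyralis luciferase, 10 nM final, with Km-level 10 uM D-luciferin and 10 uM ATP in 50 mM Tris acetate pH 7.5, 10 mM Mg acetate, 0.01% Tween-20, 0.05% BSA; 6-point qHTS titration about 60 µM downward; luminescence read.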
# NPC1 prom act: activates the NPC1 promoter | Huh7 NPC1 promoter luciferase reporter, 24 h | actives 2.4% (n = 320,000) | AID 485313 | Potency, µM (top dose mostly 9.22 µM), for inactives: at the top dose activation, actives largely listed as activators; note: % of control where 0% means no effect; nearly all actives have a fitted effect of over 60% in size
#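 Readout is luciferase luminescence, reflecting NPC1 promoter activation in stably transfected Huh7 cells after 24 h compound exposure at 37 °C in reduced-serum medium with 10% FBS.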
# ELG1 genotoxic: genotoxicity induction in ELG1-luciferase HEK293T cells | HEK293T ELG1-luciferase reporter, luminescence, 16 h | Potency, µM (highest dose often 46 µM), without a hit: at the highest dose activity change, positive = activation, hits mostly activators | actives 1.3% (n = 330,000) | AID 504466; note: % of control where 0% means no effect; nearly all actives have a fitted effect of over 60% in size
#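 DMSO vehicle served as control against compound-treated ELG1-luciferase HEK293T cells; exposure lasted 16 hr at 37 °C and 5% CO2, followed by ONE-Glo luminescence detection after 30 min.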
# SMN2 splice up: increases expression of the SMN2 splice variant; HEK293 SMN2-luciferase splicing reporter, luminescence, 30-36 h; actives 2.8% (n = 210,000); Potency, µM (series often up to 46.1 µM), inactives show at the top dose activity change, positive = activation, actives largely listed as activators; note: % of control where 0% means no effect; nearly all actives have a fitted effect of over 55% in size
#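 qHTS luciferase splicing reporter: luminescence rises when SMN2 exon 7 is included in transfected HEK293 cells. Compound exposure lasted 30-36 h at 37C, with 4.5 mM final sodium butyrate as control, followed by a ONE-Glo read.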
# Rab9 promoter act: Rab9 promoter activation | actives 2.8% (n = 320,000) | Huh7 Rab9 promoter-luciferase reporter, luminescence, 24 h | Potency, µM (series often up to 9.22 µM), inactives show at the highest dose activation, negative = inhibition, actives largely listed as activators; note: % of control where 0% means no effect; nearly all actives have a fitted effect of over 60% in size
#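 Luminescence read-out: Huh7 cells stably expressing Rab9-luciferase, treated 24 h with compound at 37 °C, then lysed with luciferase reagent for 10 min at ambient before reading.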
# The depositor's hits bear a star; u = inconclusive; x = no result given; [ ] = dose if it differs, or a comment. Most compounds without a hit are left out; they make up all but 7.5% or so of the library. Calls come from the whole dose curve; as a rule, active = well fitted curve in the direction sought with a large enough effect; inconclusive = small, poorly fitted or top-dose-only effect, or another doubt; inactive = no such curve, though single readings can be large; an effect the other way counts as inactive or inconclusive. Potency is the fitted concentration of half-maximal effect.
SMILES,FLuc modulator,NPC1 prom act,ELG1 genotoxic,SMN2 splice up,Rab9 promoter act
S=c1[nH]c(-c2ccc(Cl)cc2)cs1,u,21.2%,6.3%,18.0%,u
c1ccc2nc(-c3nccs3)ccc2c1,13.5µM*,23.8%,u,16.8%,u
CCOc1ccc(N2C(=O)C3C(c4ccccc4F)NN(C(=O)c4ccc(C)cc4)C3C2=O)cc1 (centres undefined),-0.2%,0.4%,-0.3%,-2.3%,0.1%
CC1=CN2C(=N)/C(=C/c3cn(CCCOc4ccccc4C)c4ccccc34)C(=O)N=C2S1,-7.8%,u,u,-48.4%,u
COc1ccc(N2CC(C(=O)Nc3ccncc3)CC2=O)cc1 (centres undefined),0.8%,-3.6%,-1.0%,x,-3.2%
COc1ccc(S(=O)(=O)N/N=C(/C)c2ccncc2)cc1,6.4%,-1.6%,-0.5%,x,5.3%
Cc1cc(-c2csc(NC(=O)C3=COCCO3)n2)c(C)n1C,-13.4%,9.6%,0.8%,x,17.3%
Cc1cc(NC(=O)C(C)C)ncc1NC(=O)c1ccccn1,u,u,u,12.6µM*,3.16µM*
Cc1cccc(C(=O)Nc2nc(C)c(C(=O)Nc3ccc4c(c3)CCC4)s2)c1,6.75µM*,0.1%,9.0%,u,-3.2%
CN(C)CCCNc1ncnc2c1cnn2-c1ccccc1,u,17.4%,u,5.1%,29.9%
CCCCNC(=O)Nc1nc2ccccc2s1,10.7µM*,2.51µM*,u,11.2µM*,1.41µM*
O=C(COc1ccc(Br)cc1Cl)NC(=S)Nc1ccccn1,1.07µM*,u,1.64µM*,x,u
CC1CCN(C(=S)NCCc2ccccc2)CC1,10.7µM*,3.55µM*,7.31µM*,-1.8%,2µM*
COc1ccccc1-c1nnc(SCC(=O)N2CCOCC2)o1,u,14.9%,4.4%,8.91µM*,18.1%
Cc1ccccc1-c1nnc(Cc2ccccc2)o1,10.7µM*,3.98µM*,u,11.2µM*,3.98µM*
c1ccc2sc(NN=C3CCCCCC3)nc2c1,0.338µM*,0.355µM*,0.461µM*,4.47µM*,0.224µM*
CCCn1c(C)cc(/C=C(\C#N)C(=O)OCC(=O)Nc2cccc(OC)c2)c1C,u,-5.9%,-0.9%,-11.7%,-6.6%
COc1ccc(CNC(=O)C2CCN(S(=O)(=O)Cc3ccccc3)CC2)cc1,-5.0%,x,x,x,x
COc1ccc(-c2nc3sc(CCNC(=O)c4ccco4)c(C)n3n2)cc1,21.3µM*,x,x,x,x
COc1ccc(OC)c(NC(=O)Cn2c(C)nc3ccccc3c2=O)c1,9.53µM*,3.16µM*,u,x,19.0%
O=C1CCC/C1=C/Nc1ccc2c(c1)OCO2,16.9µM*,10.2%,7.9%,u,u
O=C1NC(CCc2ccccc2)C(=O)N1CCOc1cccc(Br)c1 (centres undefined),u,-6.3%,3.2%,-17.9%,-1.0%
Cc1cc(C)nc(Nc2n[nH]c(-c3ccccc3Cl)n2)n1,6.75µM*,u,u,14.1µM*,u
CCOC(=O)c1sc(Nc2nc3c(OC)cccc3s2)nc1C,6.75µM*,u,u,u,u
CC(C)c1ccc(N(CC(=O)NCc2ccco2)C(=O)CCC(=O)Nc2ccccn2)cc1,2.8%,0.8%,-3.3%,x,2.9%
SMILES,FLuc modulator,NPC1 prom act,ELG1 genotoxic,SMN2 splice up,Rab9 promoter act
COc1ccc(-c2nc3cc(C)ccn3c2NC(=O)c2cccc(F)c2)cc1,u,x,x,14.0%,x
Cc1ccc(NC(=O)CSc2n[nH]c(=O)n2C2CC2)cc1S(=O)(=O)N1CCOCC1,8.5%,-1.7%,0.2%,u,-0.2%
COC(=O)C1=CN(c2cc(C)cc(C)c2)C=C(C(=O)OC)C1c1ccc(OC)c(O)c1,u,-0.8%,5.3%,x,-1.9%
Cn1cc(C(=O)N/N=C/c2cccs2)c2ccccc21,15.1µM*,u,u,22.4µM*,u
CCN(CC)c1ccc(CNc2ccc3c(c2)ncn3CC)cc1,-5.0%,1.2%,3.3%,x,2.2%
CCOc1ccc(CC(=O)Nc2ccc(-c3ccc4nnc(C)n4n3)cc2)cc1,-6.8%,-8.5%,20.6µM*,-4.6%,-1.5%
COc1ccccc1Oc1coc2cc(OCC(N)=O)ccc2c1=O,0.3%,1.0%,0.1%,x,1.1%
O=C(O)CC(CC(=O)O)C(=O)O,x,x,x,-15.8%[9.22 µM],x
